Parameters in all cases: scale not given: direction of the effect not stated beside the values
Experiment [1] has as its target Protein translocase subunit SecA (Escherichia coli (strain K12)) (UniProt P10408). Description: Assay to Identify E. coli SecA ATPase Inhibitors. Format: functional. To be noted: 30 µM.
The target in experiment [2] is T1, Ubiquitin-activating enzyme e1, putative (Leishmania donovani (strain BPK282A1)) (UniProt E9BSI1).
T1 sequence (whole entry): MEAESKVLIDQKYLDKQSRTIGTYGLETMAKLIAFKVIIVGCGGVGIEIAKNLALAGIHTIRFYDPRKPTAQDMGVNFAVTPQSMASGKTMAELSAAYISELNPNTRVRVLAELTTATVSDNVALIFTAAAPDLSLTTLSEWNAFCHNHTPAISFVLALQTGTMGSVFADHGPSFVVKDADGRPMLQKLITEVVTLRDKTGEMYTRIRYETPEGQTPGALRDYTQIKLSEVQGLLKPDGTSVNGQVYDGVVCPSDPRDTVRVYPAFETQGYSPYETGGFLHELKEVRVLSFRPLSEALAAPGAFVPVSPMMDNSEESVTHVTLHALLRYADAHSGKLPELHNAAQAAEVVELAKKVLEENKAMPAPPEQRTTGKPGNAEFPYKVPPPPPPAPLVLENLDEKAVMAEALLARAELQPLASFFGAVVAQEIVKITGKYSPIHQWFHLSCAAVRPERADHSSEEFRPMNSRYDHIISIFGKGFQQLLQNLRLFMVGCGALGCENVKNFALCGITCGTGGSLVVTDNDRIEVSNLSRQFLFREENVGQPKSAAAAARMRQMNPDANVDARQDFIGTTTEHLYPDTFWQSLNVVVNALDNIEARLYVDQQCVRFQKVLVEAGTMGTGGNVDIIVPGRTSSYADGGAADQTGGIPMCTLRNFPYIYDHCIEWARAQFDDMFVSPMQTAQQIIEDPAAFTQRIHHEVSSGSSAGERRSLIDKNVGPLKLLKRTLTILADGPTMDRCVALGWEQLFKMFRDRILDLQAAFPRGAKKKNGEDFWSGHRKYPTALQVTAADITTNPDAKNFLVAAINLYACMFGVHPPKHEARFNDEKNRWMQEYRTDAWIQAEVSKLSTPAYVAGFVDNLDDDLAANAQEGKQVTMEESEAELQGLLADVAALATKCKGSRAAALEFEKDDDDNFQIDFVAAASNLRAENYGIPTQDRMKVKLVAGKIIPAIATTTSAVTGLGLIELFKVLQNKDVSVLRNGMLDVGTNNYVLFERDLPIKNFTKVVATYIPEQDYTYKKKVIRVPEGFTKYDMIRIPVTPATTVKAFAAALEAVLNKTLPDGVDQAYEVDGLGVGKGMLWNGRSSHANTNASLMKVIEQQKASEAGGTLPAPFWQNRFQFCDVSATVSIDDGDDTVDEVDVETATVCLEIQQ
Description: Leishmania donovani Ubiquitin Activating Enzyme (LdE1). Format: functional. To be noted: 30 µM.

For experiment [3], the target named is Sialic acid-binding Ig-like lectin 9 (Homo sapiens) (UniProt Q9Y336). Description: Hs-Siglec9 ALPHAscreen SOP 20170721. To be noted: 10 µM.
Experiment [4] concerns Trypanosoma cruzi. Kind of experiment: Trypanosoma cruzi phosphomannomutase and mannose-1-phosphate guanylyltransferase assay. Format: functional. As to conditions: 10 µM.
In experiment [5] the target is T2, Arginase-2, mitochondrial (Homo sapiens) (UniProt P78540).
T2 sequence (whole entry): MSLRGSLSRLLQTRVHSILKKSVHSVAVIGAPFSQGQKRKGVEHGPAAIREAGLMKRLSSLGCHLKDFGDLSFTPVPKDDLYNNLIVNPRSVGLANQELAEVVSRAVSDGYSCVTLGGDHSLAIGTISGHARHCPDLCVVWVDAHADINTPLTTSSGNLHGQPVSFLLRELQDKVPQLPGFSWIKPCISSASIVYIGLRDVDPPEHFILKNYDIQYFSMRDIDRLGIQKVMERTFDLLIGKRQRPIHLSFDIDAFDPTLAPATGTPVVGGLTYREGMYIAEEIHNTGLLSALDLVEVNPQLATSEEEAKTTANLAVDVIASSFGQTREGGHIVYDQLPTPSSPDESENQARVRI
Kind of experiment: in vitro enzyme assay to detect the production of urea directly proportional to the activity of Arginase II. Also: in the data most compounds retested in dose-response had high values. To be noted: 33.3 µM. It counts as functional.

In experiment [6] the target is T3, Proteasome subunit beta (Trypanosoma cruzi) (UniProt O96673).
T3 sequence (whole entry): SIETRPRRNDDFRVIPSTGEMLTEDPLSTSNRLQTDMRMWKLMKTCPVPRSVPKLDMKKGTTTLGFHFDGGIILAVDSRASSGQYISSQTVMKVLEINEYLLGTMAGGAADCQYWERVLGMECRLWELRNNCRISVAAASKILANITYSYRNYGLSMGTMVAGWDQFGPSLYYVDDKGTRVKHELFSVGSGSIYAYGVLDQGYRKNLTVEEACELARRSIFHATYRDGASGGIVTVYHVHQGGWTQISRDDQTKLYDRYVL
Description: Trypanosoma cruzi proteasome chymotrypsin-like activity (TcProtChymo) assay. Also: in the data most compounds retested in dose-response had high values. To be noted: 9.37 µM. It counts as functional.

The species entered for experiment [7] is Homo sapiens. Kind of experiment: To identify inhibition of the IFN signalling (Jak-Stat) pathway via expression of an eGFP reporter gene under the control of an IFN-stimulated response element (ISRE) containing MxA promoter. Format: functional. To be noted: 30 µM.
The target in experiment [8] is T4, Tyrosyl-tRNA synthetase, putative (Trypanosoma cruzi (strain CL Brener)) (UniProt Q4DSP6).
T4 sequence (whole entry): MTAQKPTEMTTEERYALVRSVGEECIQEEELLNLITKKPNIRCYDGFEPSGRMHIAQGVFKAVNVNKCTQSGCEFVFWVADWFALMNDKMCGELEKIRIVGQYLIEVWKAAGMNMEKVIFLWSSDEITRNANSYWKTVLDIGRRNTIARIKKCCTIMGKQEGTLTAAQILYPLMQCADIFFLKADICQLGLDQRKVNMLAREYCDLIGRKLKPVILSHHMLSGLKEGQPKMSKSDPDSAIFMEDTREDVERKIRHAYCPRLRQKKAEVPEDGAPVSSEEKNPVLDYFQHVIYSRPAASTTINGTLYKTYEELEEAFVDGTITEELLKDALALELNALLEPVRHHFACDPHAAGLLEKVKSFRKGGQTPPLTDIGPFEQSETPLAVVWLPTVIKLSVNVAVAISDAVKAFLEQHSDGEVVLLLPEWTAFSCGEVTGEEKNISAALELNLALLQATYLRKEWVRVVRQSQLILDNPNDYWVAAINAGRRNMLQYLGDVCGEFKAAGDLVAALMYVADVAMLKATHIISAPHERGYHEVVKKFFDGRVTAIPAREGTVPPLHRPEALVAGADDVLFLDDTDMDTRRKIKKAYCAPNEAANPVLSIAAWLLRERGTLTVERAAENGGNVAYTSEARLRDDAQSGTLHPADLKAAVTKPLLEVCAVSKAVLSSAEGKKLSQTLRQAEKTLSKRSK
Description: Trypanosoma cruzi tyrosyl tRNA synthetase (TcYRS) _High Tyrosine SOP. Also: in the data most compounds retested in dose-response had high values. As to conditions: 30 µM. It counts as functional.

For experiment [9], the target named is T4, Tyrosyl-tRNA synthetase, putative (Trypanosoma cruzi (strain CL Brener)). Description: Trypanosoma cruzi tyrosyl tRNA synthetase (TcYRS) SOP. It counts as functional. To be noted: 30 µM.
Experiment [10] has as its target Chromo domain-containing protein 1 (Saccharomyces cerevisiae (strain ATCC 204508 / S288c) (Baker's yeast)) (UniProt P32657). Kind of experiment: ScCHD-1 Enzyme Inhibition Assay. Also: in the data most compounds retested in dose-response had high values. As to conditions: 30 µM. It counts as functional.

For part of these data: Potency and affinity values are given separately.

Sialic acid-binding Ig-like lectin 9 (Homo sapiens), sequence (Q9Y336 whole entry): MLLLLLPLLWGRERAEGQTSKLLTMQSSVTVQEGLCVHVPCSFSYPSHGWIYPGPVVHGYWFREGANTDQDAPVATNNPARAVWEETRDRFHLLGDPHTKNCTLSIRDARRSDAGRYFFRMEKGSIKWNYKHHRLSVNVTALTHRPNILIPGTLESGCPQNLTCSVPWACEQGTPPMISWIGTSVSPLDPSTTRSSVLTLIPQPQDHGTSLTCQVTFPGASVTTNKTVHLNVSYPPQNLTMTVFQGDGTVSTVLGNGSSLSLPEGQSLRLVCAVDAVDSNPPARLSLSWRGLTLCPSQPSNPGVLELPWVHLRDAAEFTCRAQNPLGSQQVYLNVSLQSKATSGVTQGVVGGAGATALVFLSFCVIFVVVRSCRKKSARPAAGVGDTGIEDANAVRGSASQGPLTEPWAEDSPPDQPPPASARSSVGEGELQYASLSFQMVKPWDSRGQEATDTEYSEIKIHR
Chromo domain-containing protein 1 (Saccharomyces cerevisiae (strain ATCC 204508 / S288c) (Baker's yeast)), sequence (P32657 whole entry, the tested form may be a part): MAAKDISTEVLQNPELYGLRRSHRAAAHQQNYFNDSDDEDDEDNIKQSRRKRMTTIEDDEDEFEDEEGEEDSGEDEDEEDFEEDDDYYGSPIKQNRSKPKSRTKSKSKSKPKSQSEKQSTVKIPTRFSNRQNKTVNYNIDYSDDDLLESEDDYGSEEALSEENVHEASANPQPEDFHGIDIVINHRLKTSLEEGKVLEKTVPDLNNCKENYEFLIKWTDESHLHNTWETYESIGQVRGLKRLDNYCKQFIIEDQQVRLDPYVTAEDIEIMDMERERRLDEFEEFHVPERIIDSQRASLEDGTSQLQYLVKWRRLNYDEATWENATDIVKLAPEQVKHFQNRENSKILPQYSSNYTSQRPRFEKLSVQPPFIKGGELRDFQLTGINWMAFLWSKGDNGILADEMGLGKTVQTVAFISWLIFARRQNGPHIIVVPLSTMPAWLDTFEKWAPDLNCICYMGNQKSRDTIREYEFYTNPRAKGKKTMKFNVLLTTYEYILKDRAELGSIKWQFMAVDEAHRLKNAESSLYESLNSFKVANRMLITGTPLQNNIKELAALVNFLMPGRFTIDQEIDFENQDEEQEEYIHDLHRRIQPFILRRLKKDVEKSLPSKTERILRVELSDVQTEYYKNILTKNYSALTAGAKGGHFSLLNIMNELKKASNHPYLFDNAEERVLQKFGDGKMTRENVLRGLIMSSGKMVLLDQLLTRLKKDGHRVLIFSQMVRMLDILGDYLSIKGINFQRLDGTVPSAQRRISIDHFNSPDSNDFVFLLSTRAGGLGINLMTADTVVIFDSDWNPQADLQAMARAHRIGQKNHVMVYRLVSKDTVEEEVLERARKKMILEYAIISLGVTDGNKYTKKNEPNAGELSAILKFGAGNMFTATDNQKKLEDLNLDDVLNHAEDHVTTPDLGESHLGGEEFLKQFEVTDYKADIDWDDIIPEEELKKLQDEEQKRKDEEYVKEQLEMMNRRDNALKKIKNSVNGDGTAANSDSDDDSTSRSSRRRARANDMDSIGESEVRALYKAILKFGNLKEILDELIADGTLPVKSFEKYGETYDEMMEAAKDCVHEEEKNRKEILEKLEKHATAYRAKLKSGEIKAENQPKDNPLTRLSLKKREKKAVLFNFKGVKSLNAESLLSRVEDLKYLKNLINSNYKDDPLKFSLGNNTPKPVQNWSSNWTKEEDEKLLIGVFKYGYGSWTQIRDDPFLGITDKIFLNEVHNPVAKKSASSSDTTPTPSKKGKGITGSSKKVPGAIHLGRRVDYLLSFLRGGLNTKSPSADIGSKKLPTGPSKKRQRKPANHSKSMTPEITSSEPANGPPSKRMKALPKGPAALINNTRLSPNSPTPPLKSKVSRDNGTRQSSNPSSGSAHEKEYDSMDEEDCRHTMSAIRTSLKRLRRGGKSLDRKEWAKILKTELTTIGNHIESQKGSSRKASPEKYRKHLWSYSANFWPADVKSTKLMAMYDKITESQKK
Protein translocase subunit SecA (Escherichia coli (strain K12)), sequence (P10408 whole entry): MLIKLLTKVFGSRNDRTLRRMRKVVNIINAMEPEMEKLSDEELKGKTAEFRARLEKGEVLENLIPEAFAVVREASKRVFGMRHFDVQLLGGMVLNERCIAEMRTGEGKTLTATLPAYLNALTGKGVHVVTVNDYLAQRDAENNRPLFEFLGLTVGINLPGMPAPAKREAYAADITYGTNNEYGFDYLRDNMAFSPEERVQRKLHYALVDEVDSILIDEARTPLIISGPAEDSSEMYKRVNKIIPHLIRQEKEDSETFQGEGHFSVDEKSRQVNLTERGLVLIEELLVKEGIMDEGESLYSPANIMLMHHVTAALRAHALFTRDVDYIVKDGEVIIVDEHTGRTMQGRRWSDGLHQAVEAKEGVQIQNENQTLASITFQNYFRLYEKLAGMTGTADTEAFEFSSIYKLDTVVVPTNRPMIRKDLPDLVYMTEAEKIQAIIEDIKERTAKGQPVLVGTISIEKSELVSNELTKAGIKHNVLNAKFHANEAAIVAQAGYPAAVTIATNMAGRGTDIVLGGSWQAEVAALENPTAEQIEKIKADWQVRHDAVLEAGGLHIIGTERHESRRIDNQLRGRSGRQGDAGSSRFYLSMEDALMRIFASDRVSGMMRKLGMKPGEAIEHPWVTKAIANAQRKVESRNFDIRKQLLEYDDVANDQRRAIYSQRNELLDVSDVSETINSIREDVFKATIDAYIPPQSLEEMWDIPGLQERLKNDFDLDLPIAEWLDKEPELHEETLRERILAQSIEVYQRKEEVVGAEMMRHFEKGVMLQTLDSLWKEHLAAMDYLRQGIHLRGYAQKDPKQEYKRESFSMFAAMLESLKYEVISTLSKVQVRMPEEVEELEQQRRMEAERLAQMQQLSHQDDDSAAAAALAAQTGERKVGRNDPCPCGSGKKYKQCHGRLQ

Take `CC(C)n1ccnc1CN1CCCN(C(=O)c2nccnc2N)CC1`: the Percent Effect in experiment [1] is -0.38%; in experiment [2] it was 7.69%; in experiment [3] it was -9.32%; in experiment [4], 1.97%; in [5], 0%; in experiment [6] it was 18.3%. Besides, the Percent Effect in experiment [7] was 1.4%; in experiment [8], 9.09%; in experiment [9], 22.9%; in experiment [10], -3.56%.
On to `CC(C)(C)c1n[nH]c(C2CN(C(=O)c3ccsc3)CCO2)n1` (stereo not given), for which the Percent Effect in experiment [1] is -1.88%; in experiment [2], 7.69%; in [3] it was 5.72%; in experiment [4] it was 0.657%; in experiment [5] it was 0.82%; in [6], 3.33%. In addition, the Percent Effect in experiment [7] was -15.3%; in experiment [8] it was 2.39%; in experiment [9] it was 13.2%; in experiment [10], 2.07%.
With `CN(C(=O)CN1CCOC(Cn2cccn2)C1)c1nccs1` (stereo not given), the Percent Effect in experiment [1] is -7.38%; in experiment [2] it was 18.2%; in experiment [3], 0.761%; in experiment [4], 4.29%; in experiment [5], -4.71%; in experiment [6] it was 11.8%. Moreover, the Percent Effect was -5.33% in experiment [7], 3.92% in experiment [8], 21.2% in experiment [9] and -15% in [10].
Take `Cc1ccc(SCC2CNc3nc4ccccc4c(=O)n32)c(C)c1` (stereo not given): the Percent Effect worked out at 0.606% in experiment [1]; 22.1% in experiment [2]; 23.4% in experiment [3]; 0.375% in experiment [4]; 5.94% in experiment [5]; 12.4% in experiment [6]. Further, the Percent Effect is 29.8% in experiment [7], 6.76% in experiment [8], -2.5% in experiment [9] and -2.7% in [10].
On to `CC(C)c1nc(C2CCCN2Cc2ccn(C)c(=O)c2)no1` (stereo not given), for which the Percent Effect in experiment [1] is -2.26%; in [2] it was 15.4%; in experiment [3], 1.98%; in [4], -0.845%; in experiment [5], 7.79%; in experiment [6] it was 20.1%. Also, the Percent Effect in experiment [7] is 17.1%; in [8], 6.22%; in experiment [9], 18.1%; in [10], -2.67%.
`NC[C@H]1CC[C@H](C(NC(=O)c2ccccn2)c2ccccn2)CC1` (stereo not given in full): the Percent Effect was 0.0974% in [1]; 14.7% in experiment [2]; 1.2% in [3]; -1.58% in [4]; 0.443% in experiment [5]; 15.6% in experiment [6]. The Percent Effect was 8.78% in experiment [7], 4.23% in experiment [8], 22.5% in experiment [9] and -24.4% in [10].
In the case of `O=C(Cn1c(=O)nc2n1C(=O)N(c1ccccc1)C2)Nc1ccccc1`, the Percent Effect in experiment [1] is -6.94%; in experiment [2], 16.2%; in experiment [3] it was 9.15%; in [4] it was 2.23%; in experiment [5], 24.8%; in [6] it was 23.6%. Further, the Percent Effect in experiment [7] came out at 5.58%; in experiment [8], 6.92%; in experiment [9], 14.6%; in experiment [10], 75.6%.
On to `CCc1nc(C)ncc1C(=O)N1CCCC(n2nc(C)nc2C)C1` (stereo not given), for which the Percent Effect in [1] was -0.229%; in experiment [2] it was -53.9%; in experiment [3], -2.48%; in experiment [4], 8.92%; in [5], -3.69%; in experiment [6], 0.0853%. Besides, the Percent Effect is -15.3% in experiment [7], -3.35% in experiment [8], 6.02% in [9] and -2.45% in experiment [10].
As to `CNC(=O)N1C[C@H]2C[C@H](C(=O)Nc3ccccc3)[C@@H](C1)O2`, the Percent Effect in [1] is -6.94%; in [2] it was -35.1%; in experiment [3], 1.87%; in experiment [4] it was 0.0974%; in experiment [5] it was -3.24%; in experiment [6], 11.7%. For the same compound, the Percent Effect in experiment [7] stood at 1.26%; in experiment [8], 4.74%; in experiment [9] it was 10.3%; in experiment [10] it was 13.9%.

The record behind these values is ChEMBL document CHEMBL3988442, “University of Dundee, Small-Polar-MMV Screening Library” (2021).
